# Bioassay records: PubChem, National Center for Advancing Translational Sciences (NCATS)
# TRHR enhancer: qHTS for Small Molecule Agonists and Allosteric Enhancers of Human TRH Receptor: Primary Screen for Enhancers | enhancement, % at 2 µM | TRHR cells, fluo-8 calcium fluorescence, EC20 TRH enhancement | hit rate 0.66% among 360,000 | Thyrotropin-releasing hormone receptor (Homo sapiens), P34981 | AID 493056, 2011; in the data active means enhancement above about 30%; further: 0% is about no effect
#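 Enhancer read-out: after compound pinning and an initial kinetic agonist-mode read, an EC20 of TRH (10 nM final) was injected and fluo-8 calcium signal (Ex 480/Em 530) followed at 1 s/cycle for 100 cycles in TRHR-expressing cells.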
# D1 potentiator: Potentiators of Human D1 Dopamine Receptor: qHTS; HEK293 TREx D1 cells, calcium flux, dopamine EC20 potentiation; potentiation, % at 10 µM; hit rate 0.036% among 360,000; in the data active means potentiation above about 30%; further: 0% is about no effect
# Target sequence (P21728 whole entry, looked up): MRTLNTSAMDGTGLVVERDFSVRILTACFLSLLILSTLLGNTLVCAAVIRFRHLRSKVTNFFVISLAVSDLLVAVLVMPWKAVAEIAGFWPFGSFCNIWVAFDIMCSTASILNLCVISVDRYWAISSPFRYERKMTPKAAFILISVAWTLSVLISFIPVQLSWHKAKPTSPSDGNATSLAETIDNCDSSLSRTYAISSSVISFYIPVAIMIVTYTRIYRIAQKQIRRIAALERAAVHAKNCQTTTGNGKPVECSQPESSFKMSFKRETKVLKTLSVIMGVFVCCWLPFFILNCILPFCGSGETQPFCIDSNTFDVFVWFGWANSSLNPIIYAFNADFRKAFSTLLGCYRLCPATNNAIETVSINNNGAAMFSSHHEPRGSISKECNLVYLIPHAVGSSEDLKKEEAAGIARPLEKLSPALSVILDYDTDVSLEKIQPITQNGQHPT
# D1 antagonist: Antagonist of Human D 1 Dopamine Receptor: qHTS; AID 504652, 2011; HEK293 TREx D1 cells, calcium flux, dopamine EC80; hits give low values; activity change, negative = inhibition, % at 10 µM; hit rate 3.2% among 360,000; D(1A) dopamine receptor (Homo sapiens), P21728; in the data active means activity change below about -30%; further: on the % scale 0 is the no-effect control and ±100 the full control effect
#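 Calcium flux readout: force-coupled, inducible Hek293 Trex D1 line, cells induced overnight at 30 C with tetracycline, dye-loaded 30–90 min at RT. Antagonism scored against EC80 dopamine challenge given 180 s after compound.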
# D1 agonist: Allosteric Agonists of the Human D1 Dopamine Receptor: qHTS. HEK293 T-REx D1 cells, calcium flux, agonist mode. activation, % at 2 µM. hit rate 1% among 360,000; further: 0% is about no effect
#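 Tetracycline-induced HEK293 TREx D1 cells, force-coupled to calcium signalling, were dye-loaded with a no-wash calcium kit. Compound was pin-added after a 10 s baseline. Fluorescence was read kinetically at 1 cycle/s for 180 s, with calcium rises flagged as agonism.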
# TRHR ag: qHTS for Small Molecule Agonists and Allosteric Enhancers of Human TRH Receptor: Primary Screen for Agonists | TRHR cells, calcium flux fluo-8, FDSS agonist mode | activation, % at 2 µM | hit rate 0.18% among 360,000; further: 0% is about no effect
#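 TRHR-expressing cells, plated overnight in medium with 10% serum, were loaded with fluo-8 calcium dye at room temperature. After a 10 s baseline, library compound was pin-added and calcium release was recorded kinetically (ex 480/em 530) as agonist response.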
# LDHA inh: qHTS assay for inhibitors of human lactate dehydrogenase; purified LDHA, NADH/diaphorase-resazurin fluorescence; hits give low values; hit rate 0.15% among 480,000; AID 1347041, 2019; activity change, % (values are at about 110 or 230 µM); L-lactate dehydrogenase A chain (Homo sapiens), P00338; in the data active means activity change below about -30%;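 further: plate controls were DMSO wells for no effect and wells without enzyme for full effect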
#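 Enzyme activity of human lactate dehydrogenase 5 (2 nM; 0.06 mM NADH, 0.2 mM pyruvate, 5 min, RT) is measured via a resazurin/diaphorase fluorescence readout of residual NADH.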
# * = called active by the depositor; nt = no result given; ! = not active in a repeat. Most compounds without a hit are left out; they make up all but 3.6% or so of the library. Unless noted, no stated cut-off is given here; in the data, active means activation above about 30%; inactive means the rest.
SMILES,TRHR enhancer,D1 potentiator,D1 antagonist,D1 agonist,TRHR ag,LDHA inh
COc1cc(OC)cc(C(=O)N[C@H](C(=O)Nc2ccc3c(c2)OCO3)C(C)C)c1,1.0,1.7,-33.4*,3.4,1.7,-2.4
Cc1cc(C)nc(NS(=O)(=O)c2ccc(NC(=O)Cc3ccccc3)cc2)n1,36.4*,-0.6,0.4,-0.5,0.3,-9.8
CC(=O)Nc1ccc(Nc2cc(C)nc3c(-c4ccccc4)cnn23)cc1,1.6,-11.8,-40.2*,11.3,4.0,-0.6
O=c1oc2ccccc2cc1-c1nnc(Nc2ccccc2)s1,nt,nt,nt,nt,nt,-0.6
O=C(CSc1nc2ccccc2s1)Nc1cccc(C(F)(F)F)c1,nt,nt,nt,nt,nt,-30.0*
CC(C)c1ccc(CCNC(=S)Nc2ccc(Cl)cc2Cl)cc1,nt,nt,nt,nt,nt,-2.4
COc1cccc(C(=O)NCC(=O)NCc2ccc3cc(OC)ccc3c2)c1,nt,nt,nt,nt,nt,10.7
Cc1cc(C)nc(OC(=O)c2c(Cl)cc(Cl)cc2Cl)n1,30.2*,-2.5,-11.3,2.6,-0.6,-6.6
CCOC(=O)Cn1c(=O)n(CC2CCCO2)c2nc(-c3ccc(OC)cc3OC)nc(C(N)=O)c21 (stereo unspecified),42.4*,-0.4,0.9,0.9,0.1,-2.6
Nc1c(C(=O)c2ccccc2)sc2nsc(SCCN3CCCC3)c12,-8.2,-3.9,-34.5*,166.6*,54.1*,-10.0
CCCC(=O)C1=C(O)C(C(=O)OC)C(C)(C)CC1=Nc1ccccc1 (stereo unspecified),-3.7,-2.8,-45.7*,1.3,-0.5,0.9
Cc1nn(-c2cccc(C(F)(F)F)c2)c(=O)c2ccccc12,-1.9,-6.3,6.1,0.3,-0.2,-2.6
O=C1NC(=Nc2ccccc2)S/C1=C\C=C\c1ccco1,1.1,-3.3,13.5,6.5,-0.6,3.1
Cc1ccc2c(COC(=O)CNC(=O)c3ccccc3)cc(=O)oc2c1C,nt,nt,nt,nt,nt,3.1
C[C@@H](NC(=O)c1nc[nH]c1C(=O)NC1CCN(C(=O)OC(C)(C)C)CC1)c1ccccc1,-0.3,1.9,-67.0*,0.1,-0.2,-10.8
Cc1ccc(NC(=O)C2CCN(c3cnccn3)CC2)cc1,-8.8,-11.8,-19.6,-0.7,-0.3,-2.0
COc1ccc2[nH]c(=O)c(CN(Cc3ccccc3)C(=S)NCC3CCCO3)cc2c1 (stereo unspecified),35.2*,7.5,2.6,2.4,-0.7,-12.1
CCn1cc(C(=O)n2nc(C)cc2C)c(S(=O)(=O)N2CCN(c3cccc(Cl)c3)CC2)n1,nt,nt,nt,nt,nt,-5.4
CCC1(c2ccc(OC)cc2)NC(=O)N(CC(=O)c2ccc3c(c2)OCCO3)C1=O (stereo unspecified),7.3,-1.8,35.1,32.5*,2.5,-4.3
COc1ccc(CCNC(=O)c2c(C)noc2C)cc1,-4.1,-2.6,-42.9*,2.8,1.1,-3.0
Cc1cc(C)cc(OCC(=O)N/N=C/c2ccc([N+](=O)[O-])o2)c1,3.7,-9.9,-37.8*,0.1,0.6,-2.9
O=c1cc(O)c2sc3nc(-c4cccs4)cc(-c4cccs4)c3c2[nH]1,nt,nt,nt,nt,nt,3.2
CC(=O)c1ccc(N2CCN(C(=S)Nc3cccc(F)c3)CC2)cc1,0.3,-3.5,-40.0*,12.1,0.4,-6.7
COc1ccc(CCNC(=O)CSc2nnnn2-c2ccccc2OC)cc1OC,0.1,-7.3,-52.1*,14.0,0.0,-0.2
CC(=O)Nc1ccc(OCC(=O)N(CC(C)C)C2CCS(=O)(=O)C2)cc1 (stereo unspecified),6.4,1.1,3.9,2.8,0.8,-7.5
SMILES,TRHR enhancer,D1 potentiator,D1 antagonist,D1 agonist,TRHR ag,LDHA inh
COc1cc(OC)cc(C(=O)Nc2ccc([N+](=O)[O-])cn2)c1,0.2,-4.3,-26.4,1.7,-0.1,-5.4
Cc1c(C(=O)Nc2ccc(Oc3ccccc3)cc2)sc2nc3n(c(=O)c12)CCC3,-3.6,-3.5,-50.7*,8.5,-0.1,-1.8
COC(=O)c1sc(NC(=O)c2csc3ccccc23)nc1C,nt,nt,nt,nt,nt,9.0
CNS(=O)(=O)c1cccc(C(=O)OCC(=O)c2cc(C)n(CC3CCCO3)c2C)c1 (stereo unspecified),-1.5,1.0,-12.5,11.5,0.5,1.3
COc1cccc(-c2ccc3c(N)c(C(=O)c4ccc(F)cc4)sc3n2)c1,7.8,-4.3,-10.3,149.8*,24.3,1.1
CCCCOc1ccc(S(=O)(=O)NC(=O)NCc2ccc(OCCC)cc2)cc1,-0.7,-14.9,-38.4*,0.7,-0.4,-2.2
COc1ccc2oc(=O)c(-c3nc(-c4cc(OC)c(OC)c(OC)c4)no3)cc2c1,30.9*,2.6,-4.1,2.1,0.2,-1.9
COc1ccc(N=Cc2oc3ccc4ccccc4c3c2O)cc1,-1.7,-0.2,-4.3,78.5*,23.8,-4.0
O=C(Nc1nc(-c2ccccc2)cs1)c1cccs1,3.4,-9.8,-21.3,5.2,-0.5,0.3
COc1ccc(NC(=O)c2cc3nc(-c4ccc(Cl)c(Cl)c4)cc(C(F)(F)F)n3n2)c(OC)c1,7.1,0.1,-66.1*,-1.5,-0.4,0.4
CCc1ccc(Nc2n[n+](-c3ccccc3)c(-c3c(Cl)cccc3Cl)s2)cc1,-9.2,-6.8,-69.1*,92.5*,-0.1,-2.1
CN(/N=C/c1ccc(-c2ccc([N+](=O)[O-])cc2)o1)c1ccccc1,1.4,9.6,-66.8*,234.0*,37.3*,-4.2
CCOC(=O)Nc1ccc(N2CCn3c(nc4ccccc43)C2)cc1,nt,nt,nt,nt,nt,-23.0
CCOC(=O)C1CCN(C(=O)CC(C)c2ccccc2)CC1 (stereo unspecified),-1.4,-4.8,15.9,0.9,0.2,-3.7
CCN1CCCC(OC(=O)c2cccc(Br)c2)C1 (stereo unspecified),nt,nt,nt,nt,nt,-6.0
CCCCCCCSc1nc2c(c(=O)[nH]c(=O)n2C)n1CCC,nt,nt,nt,nt,nt,11.6
O=C(CSc1nc(-c2cccs2)nc2cc(=O)[nH]n12)Nc1cccc(C(F)(F)F)c1,-2.2,-2.0,-37.8*,5.7,-0.7,-0.8
CSc1ccccc1C(=O)Nc1cc(Cl)cc(Cl)c1,nt,nt,nt,nt,nt,9.5
CC(C)COc1ccc(C(=O)Nc2ccc(N3CCN(S(C)(=O)=O)CC3)cc2)cc1,nt,nt,nt,nt,nt,-34.9*
COc1ccc(/C=C2\CC/C(=C\c3ccc(OC)c(OC)c3)C2=O)cc1OC,1.9,-7.0,15.6,14.3,0.9,-4.0
CCOC(=O)Cn1c(=O)n(C2CCCCC2)c2nc(-c3cccc(F)c3)nc(C(N)=O)c21,-0.9,-1.7,4.8,-0.2,0.3,3.2
CC(C)C(=O)Nc1ccc(Sc2ccc(Br)cc2)cc1,nt,nt,nt,nt,nt,13.5
Cc1ccc(/C=N/N(C)C2=NS(=O)(=O)c3ccccc32)o1,-1.1,-3.1,-43.1*,1.6,-0.6,nt
COc1cccc(-c2nn3c(C(C)C)nnc3s2)c1OC,nt,nt,nt,nt,nt,-10.1
